# About 79,000 compounds went through this panel and 15% of them were active in at least one assay; those are over-represented in the sample as a whole. A number with no mark means an inactive call. Active and inactive are the calls of the source. No stated cut-off is given here; in the data, active means growth inhibition above about 70%; inactive means the rest.
# How the values were obtained:
# [1] = NCI Yeast Anticancer Drug Screen. Data for the rad50 strain (AID 155);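 further: 0% = growth of vehicle-only cultures of the same strain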; settings: S. cerevisiae rad50 strain growth inhibition, stronger effect = higher value
# How it was run: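 DNA repair mutant yeast, compound exposure, growth read-out; inhibition is taken relative to vehicle.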
# [2] = NCI Yeast Anticancer Drug Screen. Data for the mec2-1 strain (AID 157); settings: S. cerevisiae mec2-1 strain, stronger effect = higher value
# How it was run: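 Readout is yeast growth inhibition, normalised to vehicle-treated controls, in the mec2-1 strain exposed to compound.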
# [3] = NCI Yeast Anticancer Drug Screen. Data for the sgs1 mgt1 strain (AID 161);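 further: 0% = growth of cultures given vehicle only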; settings: S. cerevisiae sgs1 mgt1 strain, stronger effect = higher value
# How it was run: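 This yeast growth screen uses a strain with defined DNA-repair lesions; compound-treated growth is compared with vehicle-treated growth.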
# [4] = NCI Yeast Anticancer Drug Screen. Data for the cln2 rad14 strain (AID 165);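 further: 0% = growth equal to vehicle treated cultures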; settings: S. cerevisiae cln2 rad14 strain, stronger effect = higher value
# How it was run: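 Relative to vehicle controls, growth inhibition of compound-treated cln2 rad14 yeast was recorded.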
# [5] = NCI Yeast Anticancer Drug Screen. Data for the bub3 strain (AID 167); settings: S. cerevisiae bub3 mutant strain, stronger effect = higher value
# How it was run: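 In this screen, a yeast mutant lacking normal mitotic checkpoint function is challenged with compound. Relative growth versus vehicle gives the inhibition value.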
# [6] = NCI Yeast Anticancer Drug Screen. Data for the mlh1 rad18 strain (AID 175); settings: S. cerevisiae mlh1 rad18 strain growth inhibition, stronger effect = higher value
# How it was run: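 Test agents were incubated with a yeast strain of defined genotype (DNA damage repair defect). Inhibition of growth was derived by comparison with vehicle-exposed cultures.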
# [7] = at 5.0 µM (retest, dose inferred, filed as 0.5)
# [8] = at 50.0 µM (retest, dose inferred, filed as 5.0)
Compound,"growth inhibition [1, 7]","growth inhibition [1, 8]",growth inhibition ([1]; at 50.0 µM),"growth inhibition [2, 7]","growth inhibition [2, 8]",growth inhibition ([2]; at 50.0 µM),"growth inhibition [3, 7]","growth inhibition [3, 8]",growth inhibition ([3]; at 50.0 µM),"growth inhibition [4, 7]","growth inhibition [4, 8]",growth inhibition ([4]; at 50.0 µM),"growth inhibition [5, 7]","growth inhibition [5, 8]",growth inhibition ([5]; at 50.0 µM),"growth inhibition [6, 7]","growth inhibition [6, 8]",growth inhibition ([6]; at 50.0 µM)
CC(C)CCCC(=O)CCCCCCC(=O)CCN(O)C(=O)C(N)CO (configuration not stated),98% (active),98% (active),92.9% (active),99% (active),99% (active),93.5% (active),98% (active),99% (active),94.2% (active),96% (active),97% (active),90.5% (active),99% (active),98% (active),93.4% (active),98% (active),98% (active),92% (active)
Clc1cccc2c(-c3ccccc3)c3cccc(Cl)c3cc12,4%,45%,58.8%,3%,50%,39.6%,8%,35%,42.2%,6%,54%,50.9%,-2%,51%,36.2%,1%,68%,91.4% (active)
O=C(CSc1nnc(Cc2ccccc2)o1)Nc1ccc(Cl)cc1,-20%,87% (active),16.1%,-5%,54%,15.2%,-1%,80% (active),48.6%,18%,79% (active),35%,4%,91% (active),26.2%,-5%,91% (active),28.8%
COc1ccc(/C=C2\SC(=S)N(/C=C(/C#N)C(=O)c3ccc4ccccc4c3)C2=O)cc1OC,-11%,98% (active),97.4% (active),-18%,99% (active),98.5% (active),1%,98% (active),97.2% (active),-13%,97% (active),95.3% (active),-22%,98% (active),98.6% (active),5%,99% (active),98.3% (active)
Cc1ccc(SSCCCS(=O)O)cc1,-1%,-93%,61.1%,-3%,60%,50.7%,6%,78% (active),83.8% (active),-12%,41%,60.1%,4%,82% (active),66.3%,3%,66%,75.2% (active)
N#Cc1c(-c2ccc([N+](=O)[O-])cc2)c(C#N)c(=O)n(NS(=O)(=O)c2ccccc2)c1S,35%,91% (active),51.8%,15%,81% (active),81.6% (active),17%,88% (active),78% (active),46%,67%,40%,46%,87% (active),61.6%,31%,81% (active),78.8% (active)
C=CCN1/C(=C\C=C\c2ccc3cc(C)ccc3[n+]2CC=C)C=Cc2cc(C)ccc21,58%,97% (active),90.5% (active),63%,99% (active),91.1% (active),90% (active),98% (active),92.6% (active),78% (active),98% (active),91.9% (active),83% (active),98% (active),91% (active),79% (active),98% (active),89.2% (active)
CC(C)(C)SC(=O)C1(C)OC1c1ccc([N+](=O)[O-])cc1 (configuration not stated),-6%,45%,53%,-4%,-3%,67.8%,-5%,51%,62.3%,5%,-2%,-20.8%,0%,13%,29.8%,-5%,49%,79.8% (active)
C[n+]1cccc2c1-c1ccccc1C2=O,6%,22%,-2.25%,-1%,22%,1.6%,3%,8%,8.15%,-3%,1%,39.5%,-2%,9%,11.1%,2%,28%,16.1%

# — PubChem BioAssay (NCI)
